Drawing on PubChem BioAssay (EPA / NIEHS), this text covers outcome and AC50 for nine molecules.

Records with an inconclusive call do not appear. Activity calls are given as the source filed them. How the source made its calls, unless noted: active means hit-call score of the fitted dose curve at least 0.9, where 1 is the maximum; inconclusive means response in the unintended direction; inactive means score below 0.9.

As usually defined, the AC50 is the concentration giving half of the maximal activity seen.

Experiment [1] in a line: Tanguay_ZF_120hpf_MORT_legacy: (Legacy) Oregon State University Tanguay Lab 120 Hour Post-fertilization zebrafish Assay for Mortality (AID 2283633). A digest of the protocol: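 Dechorionated Tropical 5D wild-type zebrafish embryos, one per well from 6 hpf, were statically exposed at 28C in the dark until 120 hpf (0.64% DMSO final). Mortality was scored as present/absent by brightfield microscopy, fitted positively versus DMSO.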

Experiment [2] in a line: Tanguay_ZF_120hpf_YSE_legacy: (Legacy) Oregon State University Tanguay Lab 120 Hour Post-fertilization zebrafish Assay for Yolk Sac Edema (AID 2283634).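 On AC50: actives raise the incidence of yolk sac edema above the DMSO baseline.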 The method in brief: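 Tropical 5D wild-type embryos, dechorionated with pronase at 4 hpf, were exposed singly from 6 hpf to 120 hpf under static, sealed, dark conditions at 28C with 0.64% DMSO final. Yolk sac edema was scored present/absent by brightfield microscopy.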

The nature of experiment [3]: Tanguay_ZF_120hpf_AXIS_legacy: (Legacy) Oregon State University Tanguay Lab 120 Hour Post-fertilization zebrafish Assay for Body Axis Malformation (AID 2283635).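 On AC50: potency for an increased fraction of larvae scored with body axis malformation.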 A digest of the protocol:
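Tropical 5D wild-type zebrafish embryos, dechorionated with pronase at 4 hpf, were placed singly in wells at 6 hpf and exposed statically to test chemical (0.64% DMSO final) at 28C until 120 hpf, then scored by brightfield for body axis defects.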

Experiment [4] in a line: Tanguay_ZF_120hpf_EYE_legacy: (Legacy) Oregon State University Tanguay Lab 120 Hour Post-fertilization zebrafish Assay for Eye Malformation (AID 2283636).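 Further: binary presence or absence of eye malformation scored by brightfield in 120 hpf larvae.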 The method in brief: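 Static waterborne exposure of dechorionated zebrafish embryos (strain Tropical 5D), 6 to 120 hpf, sealed plates at 28C, 0.64% DMSO vehicle. Eye malformation is scored as a binary endpoint, with gain of signal analysed relative to DMSO.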

The nature of experiment [5]: Tanguay_ZF_120hpf_SNOU_legacy: (Legacy) Oregon State University Tanguay Lab 120 Hour Post-fertilization zebrafish Assay for Snout Malformation (AID 2283637). A digest of the protocol: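 Dechorionated zebrafish, individually housed from 6 hpf in covered, sealed wells at 28C with 0.64% DMSO vehicle, were examined at 120 hpf for snout malformation. Responses were binary and analysed positive-direction relative to DMSO.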

The nature of experiment [6]: Tanguay_ZF_120hpf_JAW_legacy: (Legacy) Oregon State University Tanguay Lab 120 Hour Post-fertilization zebrafish Assay for Jaw Malformation (AID 2283638).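 On AC50: active means more embryos with jaw malformation than DMSO controls.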 The method in brief: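 Tropical 5D wild-type embryos, dechorionated with pronase at 4 hpf, were placed singly per well at 6 hpf and statically exposed at 28C until 120 hpf (0.64% DMSO final). Jaw malformation scored as present/absent by brightfield microscopy at 120 hpf, analyzed relative to DMSO.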

Experiment [7] is described as follows: Tanguay_ZF_120hpf_OTIC_legacy: (Legacy) Oregon State University Tanguay Lab 120 Hour Post-fertilization zebrafish Assay for Otic Vesicle Malformation (AID 2283639). A digest of the protocol: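 Statically exposed wild-type 5D zebrafish embryos, kept sealed and dark at 28C through 120 hours post fertilization, were examined by brightfield microscopy for otic vesicle defects. Responses were recorded as present or absent and analysed relative to DMSO.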

Experiment [8] is described as follows: Tanguay_ZF_120hpf_PE_legacy: (Legacy) Oregon State University Tanguay Lab 120 Hour Post-fertilization zebrafish Assay for Pericardial Edema (AID 2283640). A digest of the protocol:
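Tropical 5D wild-type zebrafish embryos were exposed statically to 120 hpf at 28C, sealed and foil-covered, in 0.64% DMSO final. Pericardial edema was scored present/absent by brightfield microscopy; dead embryos were not scored.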

The nature of experiment [9]: Tanguay_ZF_120hpf_BRAI_legacy: (Legacy) Oregon State University Tanguay Lab 120 Hour Post-fertilization zebrafish Assay for Brain Malformation (AID 2283641). The method in brief: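 Tropical 5D wild-type zebrafish embryos were exposed statically in sealed, foil-covered plates at 28C until 120 hpf, with 0.64% (vol/vol) final DMSO. Brain malformation was scored present/absent by brightfield microscopy, relative to DMSO baseline.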

Experiment [10] is described as follows: Tanguay_ZF_120hpf_SOMI_legacy: (Legacy) Oregon State University Tanguay Lab 120 Hour Post-fertilization zebrafish Assay for Somite Malformation (AID 2283647). The method in brief: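 Tropical 5D wild-type zebrafish embryos, dechorionated with pronase at 4 hpf, were placed singly at 6 hpf and statically exposed until 120 hpf at 28C in 0.64% DMSO. Somite malformation was scored present/absent by brightfield microscopy versus DMSO.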

Experiment [11] is described as follows: Tanguay_ZF_120hpf_PFIN_legacy: (Legacy) Oregon State University Tanguay Lab 120 Hour Post-fertilization zebrafish Assay for Pectoral Fin Malformation (AID 2283648).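 Further: each larva judged yes or no for fin defect by brightfield with dead larvae skipped.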 The method in brief:
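Scoring of pectoral fin malformation was binary, made at 120 hpf on larvae exposed statically from 6 hpf after enzymatic chorion removal. Activity was fitted upward relative to DMSO controls at 0.64% (vol/vol).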

Experiment [12] can be described thus: Tanguay_ZF_120hpf_CFIN_legacy: (Legacy) Oregon State University Tanguay Lab 120 Hour Post-fertilization zebrafish Assay for Caudal Fin Malformation (AID 2283649). A digest of the protocol: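 Tropical 5D wild-type embryos, dechorionated with pronase at 4 hpf, were placed singly in wells at 6 hpf and statically exposed to compound at 28C until 120 hpf (0.64% DMSO). Caudal fin malformation was scored present/absent by brightfield microscopy.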

Experiment [13] is described as follows: Tanguay_ZF_120hpf_PIG_legacy: (Legacy) Oregon State University Tanguay Lab 120 Hour Post-fertilization zebrafish Assay for Pigmentation Malformation (AID 2283650). The method in brief:
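Endpoint is incidence of abnormal pigmentation at 120 hpf in dechorionated 5D zebrafish exposed singly from 6 hpf at 28C, DMSO vehicle at 0.64%. Embryos dying by 24 or 120 hpf are excluded from scoring.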

The nature of experiment [14]: Tanguay_ZF_120hpf_CIRC_legacy: (Legacy) Oregon State University Tanguay Lab 120 Hour Post-fertilization zebrafish Assay for Circulatory Malformation (AID 2283651). The method in brief:
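Embryos are dechorionated at 4 hpf, plated one per well at 6 hpf, then held under static exposure at 28C until 120 hpf. Malformations are recorded as binary calls; mortality excludes other endpoints.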

The nature of experiment [15]: Tanguay_ZF_120hpf_SWIM_legacy: (Legacy) Oregon State University Tanguay Lab 120 Hour Post-fertilization zebrafish Assay for Swim Bladder Malformation (AID 2283654).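 Further: swim bladder malformation in each larva scored yes or no under brightfield.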 A digest of the protocol: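 Static waterborne exposure of single dechorionated Tropical 5D zebrafish embryos, 6–120 hpf, 28C, 0.64% DMSO final. Read-out: swim bladder malformation, present/absent, relative to DMSO negative control; trimethyltin chloride 5uM served as positive control.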

Experiment [16] can be described thus: Tanguay_ZF_120hpf_TRUN_legacy: (Legacy) Oregon State University Tanguay Lab 120 Hour Post-fertilization zebrafish Assay for Truncated Body (AID 2283655). The method in brief: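 Tropical 5D wild-type embryos, dechorionated with pronase at 4 hpf, were placed singly in wells at 6 hpf and statically exposed at 28C until 120 hpf, final DMSO 0.64%. Truncated body was scored present/absent by brightfield microscopy.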

The nature of experiment [17]: Tanguay_ZF_120hpf_NC_legacy: (Legacy) Oregon State University Tanguay Lab 120 Hour Post-fertilization zebrafish Assay for Notochord and Tail Malformation (AID 2283656). The method in brief:
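Binary scoring of notochord distortion by brightfield microscopy; embryos dying were not scored. Wild-type Tropical 5D embryos, chorion removed, exposed singly and statically from 6 to 120 hpf, 28C, sealed, 0.64% DMSO.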

Read-out in experiment [18]: solute carrier (SLC22A6), SLC22A6 (gene 9356)
The experiment can be described thus: LTEA_HepaRG_SLC22A6: Life Technologies and Expression Analysis (LTEA) Assay for solute carrier (SLC22A6) using HepaRG (AID 2283653; active means hit-call score of the fitted dose curve at least 0.9, where 1 is the maximum; inactive means score below 0.9). Conditions: mRNA level, 48 h; actives raise or lower the signal. The method in brief: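 Differentiated human HepaRG cells were exposed for 48 h in serum-free induction medium to eight concentrations (top 100 uM, half-log steps, 0.5% DMSO), in duplicate. SLC22A6 mRNA was quantified by qRT-PCR, normalised to ACTB, GAPDH and POLR2A, and fitted bidirectionally against DMSO.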

Read-out in experiment [19]: solute carrier (SLC10A1), SLC10A1 (gene 6554)
The experiment can be described thus: LTEA_HepaRG_SLC10A1: Life Technologies and Expression Analysis (LTEA) Assay for solute carrier (SLC10A1) using HepaRG (AID 2283657; active means hit-call score of the fitted dose curve at least 0.9, where 1 is the maximum; inactive means score below 0.9). Conditions: mRNA level, 48 h; actives raise or lower the signal. The method in brief: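 Cryopreserved HepaRG cells are thawed, plated and cultured 48 h; medium is then switched to serum-free induction medium and chemicals added (8 points, max 100 uM, 0.5% DMSO). After 48 h, RNA is isolated and SLC10A1 quantified by qRT-PCR.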

As for `CC(O)CCO` (configuration not stated), the result in experiment [1], in experiment [2], in experiment [3], in experiment [4], in experiment [5] and in experiment [6] was inactive. Also, the outcome in experiment [7], in experiment [8], in experiment [9], in experiment [10], in experiment [11] and in experiment [12] was inactive. For the same molecule, the molecule was classed as inactive in [13], in experiment [14], in experiment [15], in experiment [16] and in [17].

As for `CCCCCCCCCCCCCN1CC(C)OC(C)C1` (configuration not stated), the molecule was classed as inactive in experiment [1], in [2], in experiment [3], in experiment [4], in [5] and in experiment [6]. In addition, the molecule was called inactive in [7], in [8], in [9], in [10], in experiment [11] and in experiment [12]. The molecule was classed as inactive in experiment [13], in experiment [14], in experiment [15] and in [16].

For the molecule `CC(C)(OOC(C)(C)c1ccccc1)c1ccccc1`, the molecule was called inactive in [1], in experiment [2], in experiment [3], in experiment [4], in [5] and in experiment [6]. For the same molecule, the outcome in experiment [7], in [8], in experiment [9], in experiment [10], in experiment [11] and in experiment [12] was inactive. Also, the molecule was called inactive in experiment [13], in [14], in experiment [15], in experiment [16] and in [17].

`CCOC(=O)[C@]1(c2ccccc2)Oc2ccccc2[C@@H]1N`: the result in experiment [1], in experiment [2], in experiment [3], in experiment [4], in experiment [5] and in [6] was inactive. In addition, the call in [7], in experiment [9], in [10], in [13], in experiment [14] and in [15] was inactive. Further, the molecule was classed as inactive in experiment [16] and in [17].

With `CO[C@@H]1[C@H](OC(=O)NC(=O)CCl)CC[C@]2(CO2)[C@H]1[C@@]1(C)O[C@@H]1CC=C(C)C`, the result in experiment [1], in [3], in experiment [4], in [7], in experiment [9] and in [10] was inactive. In addition, the molecule was classed as inactive in [11], in experiment [12], in experiment [14], in [18], in experiment [15] and in [16]. Moreover, the molecule was classed as inactive in experiment [17]. The AC50 was 0.0035 µM (active) in experiment [2], 0.239 µM (active) in experiment [5], 0.0405 µM (active) in experiment [6] and 0.389 µM (active) in experiment [19].

With `c1ccc(N=Nc2ccccc2)cc1`, the result in experiment [1], in experiment [2], in experiment [3], in [4], in experiment [5] and in experiment [6] was inactive. The molecule was called inactive in experiment [7], in experiment [9], in [11], in experiment [12] and in experiment [17].

As for `O=Cc1ccco1`, the call in [1], in [2], in [3], in [4], in [5] and in [6] was inactive. The outcome in experiment [9], in [10], in experiment [11], in experiment [12], in [13] and in [14] was inactive. The result in [16] and in experiment [17] was inactive.

With `COP(=S)(OC)SCN1C(=O)c2ccccc2C1=O`, the call in [1], in experiment [2], in experiment [3], in [4], in [5] and in experiment [6] was inactive. For the same molecule, the outcome in [7], in experiment [9], in experiment [10], in [11], in [12] and in experiment [13] was inactive. Besides, the molecule was called inactive in [14], in experiment [16] and in experiment [17].

On to `CNC(=O)Oc1cccc2c1OC(C)(C)C2`, for which the result in experiment [1], in [2], in [4], in [7], in experiment [9] and in experiment [10] was inactive. Further, the molecule was classed as inactive in [11], in experiment [12], in experiment [13], in experiment [14], in [15] and in experiment [17]. Besides, the half-maximal activity concentration (AC50) in experiment [3] was 6.79 µM (active); in experiment [5] it was 43.9 µM (active); in experiment [6] it was 36 µM (active); in [16] it was 12.6 µM (active).
